Source: the supplement of paper PMC10849652
The full data set covers some 7,900 targets. This sample favours those with a hit. About 0.6% of all pairs of compound and target were hits. Values without a mark were called inactive.

Key:
Assay in all cases: log2 fold change, soluble protein after heating vs DMSO (PISA); higher = thermal stabilisation; K562 cells, 10 uM, 30 min; active = over 0.2 and 3.5 SD of the protein, either way, in both replicates (recomputed)
IRAK-1-4 Inhibitor I = compound: C1COCCN1CCN2C3=CC=CC=C3N=C2NC(=O)C4=CC(=CC=C4)[N+](=O)[O-] [IRAK-1-4 Inhibitor I]
Summary of the method: (§1)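 K562 cells at 2×10^6 cells/mL were exposed to 10 μM compound for 30 min, then aliquots were heated for 3 min across 48°C-58°C, pooled, and extracted in PBS containing 0.5% NP-40 at 4°C. The supernatant after 21,000xg for 90 min was taken as soluble protein and measured by TMTpro 16plex LC-MS/MS with channel sums equalised. Thermal stability is reported relative to control samples, with values from duplicates. Fold changes are given on a log2 scale.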

ibrutinib = compound: C=CC(=O)N1CCC[C@@H](n2nc(-c3ccc(Oc4ccccc4)cc3)c3c(N)ncnc32)C1 [ibrutinib]
Summary of the method: as §1

[1] = compound: CC(=O)c1cnc2ccc(-c3cc(Cl)c(O)c(Cl)c3)nc2c1N[C@H]1CC[C@H](CN(C)C)CC1
Summary of the method: as §1

ralimetinib = compound: CC(C)(C)Cn1c(N)nc2ccc(-c3[nH]c(C(C)(C)C)nc3-c3ccc(F)cc3)nc21 [ralimetinib]
Summary of the method: as §1

[2] = compound: CC(C)(O)CC(=O)NCCn1ccc2ncnc(Nc3ccc(Oc4cccc(C(F)(F)F)c4)c(Cl)c3)c21
Summary of the method: as §1

[3] = compound: CC(C)C1=C2N=C(C=C(N2N=C1)NCC3=CC=CC=C3)NCCCCCCN
Summary of the method: as §1

[4] = compound: CC(C)C[C@@H](C=O)NC(=O)[C@H](CC(C)C)NC(=O)[C@H](CC(C)C)NC(=O)OCc1ccccc1
Summary of the method: as §1

pinometostat = compound: CC(C)N(C[C@H]1O[C@@H](n2cnc3c(N)ncnc32)[C@H](O)[C@@H]1O)[C@H]1C[C@@H](CCc2nc3cc(C(C)(C)C)ccc3[nH]2)C1 [pinometostat]
Summary of the method: as §1

[5] = compound: CC1=C(C(CC(=O)N1)C2=CC=C(C=C2)C(F)(F)F)C(=O)NC3=C(C=C4C(=C3)C=NN4)F
Summary of the method: as §1

[6] = compound: CC1=C(C2=C(C=C1)C(=O)C3=CC=CC=C3N2CCCN)C
Summary of the method: as §1

[7] = compound: CC1=C(C=C(C=C1)NC(=O)C2=CC(=CC=C2)C(C)(C)C#N)NC3=CC4=C(C=C3)N=CN(C4=O)C
Summary of the method: as §1

[8] = compound: CC1=C(C=C(C=C1)NC(=O)C2=CC(=CC=C2)N(C)C)NC(=O)C3=CC=C(C=C3)O
Summary of the method: as §1

[9] = compound: CC1=CC=C(C=C1)SC2=C3C=C(SC3=CN=C2)C(=O)N
Summary of the method: as §1

[10] = compound: CC1=NC(=CC=C1)C2=C(N=C(N2)C(C)(C)C)C3=CC4=NC=CN=C4C=C3
Summary of the method: as §1

Nexturastat A = compound: CCCCN(Cc1ccc(C(=O)NO)cc1)C(=O)Nc1ccccc1 [Nexturastat A]
Summary of the method: as §1

vemurafenib = compound: CCCS(=O)(=O)Nc1ccc(F)c(C(=O)c2c[nH]c3ncc(-c4ccc(Cl)cc4)cc23)c1F [vemurafenib]
Summary of the method: as §1

[11] = compound: CCCS(=O)(=O)Nc1ccc(F)c(C(=O)c2c[nH]c3ncc(Cl)cc23)c1F
Summary of the method: as §1

[12] = compound: CCCc1cc(C)[nH]c(=O)c1CNC(=O)c1cc(-c2ccnc(N3CCN(C)CC3)c2)cc2c1cnn2C(C)C
Summary of the method: as §1

givinostat = compound: CCN(CC)Cc1ccc2cc(COC(=O)Nc3ccc(C(=O)NO)cc3)ccc2c1 [givinostat]
Summary of the method: as §1

barasertib = compound: CCN(CCCOc1ccc2c(Nc3cc(CC(=O)Nc4cccc(F)c4)[nH]n3)ncnc2c1)CCOP(=O)(O)O [barasertib]
Summary of the method: as §1

UniProt Q96QD8, sequence (Q96QD8 whole entry, looked up): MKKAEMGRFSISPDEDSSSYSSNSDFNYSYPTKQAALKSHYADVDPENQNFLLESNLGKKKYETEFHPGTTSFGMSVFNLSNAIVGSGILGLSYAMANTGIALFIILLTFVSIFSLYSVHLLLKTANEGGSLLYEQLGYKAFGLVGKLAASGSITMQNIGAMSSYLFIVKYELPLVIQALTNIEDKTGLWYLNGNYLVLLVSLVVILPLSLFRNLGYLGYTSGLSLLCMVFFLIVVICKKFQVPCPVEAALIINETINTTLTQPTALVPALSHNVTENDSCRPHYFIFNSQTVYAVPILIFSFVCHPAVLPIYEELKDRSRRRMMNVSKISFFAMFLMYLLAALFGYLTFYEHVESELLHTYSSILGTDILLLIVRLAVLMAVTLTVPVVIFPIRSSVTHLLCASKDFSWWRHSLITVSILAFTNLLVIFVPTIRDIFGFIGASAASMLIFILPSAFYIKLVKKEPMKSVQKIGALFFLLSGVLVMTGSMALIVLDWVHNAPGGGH
UniProt Q13596, sequence (Q13596 whole entry, looked up): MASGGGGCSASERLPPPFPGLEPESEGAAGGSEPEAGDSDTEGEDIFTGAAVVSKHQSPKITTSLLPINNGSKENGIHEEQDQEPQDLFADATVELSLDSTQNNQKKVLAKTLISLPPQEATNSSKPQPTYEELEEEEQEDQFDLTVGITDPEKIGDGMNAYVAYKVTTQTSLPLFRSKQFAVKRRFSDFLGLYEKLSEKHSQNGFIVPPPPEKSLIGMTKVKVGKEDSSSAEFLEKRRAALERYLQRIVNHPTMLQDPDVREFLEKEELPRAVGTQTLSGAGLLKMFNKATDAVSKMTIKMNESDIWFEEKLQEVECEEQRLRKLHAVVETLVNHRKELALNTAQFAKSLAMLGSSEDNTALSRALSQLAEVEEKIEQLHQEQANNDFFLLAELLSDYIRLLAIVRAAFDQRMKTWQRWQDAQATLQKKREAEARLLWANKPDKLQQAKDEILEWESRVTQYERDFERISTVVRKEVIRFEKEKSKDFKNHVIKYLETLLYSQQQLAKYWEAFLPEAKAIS
UniProt P51687, sequence (P51687 whole entry, looked up): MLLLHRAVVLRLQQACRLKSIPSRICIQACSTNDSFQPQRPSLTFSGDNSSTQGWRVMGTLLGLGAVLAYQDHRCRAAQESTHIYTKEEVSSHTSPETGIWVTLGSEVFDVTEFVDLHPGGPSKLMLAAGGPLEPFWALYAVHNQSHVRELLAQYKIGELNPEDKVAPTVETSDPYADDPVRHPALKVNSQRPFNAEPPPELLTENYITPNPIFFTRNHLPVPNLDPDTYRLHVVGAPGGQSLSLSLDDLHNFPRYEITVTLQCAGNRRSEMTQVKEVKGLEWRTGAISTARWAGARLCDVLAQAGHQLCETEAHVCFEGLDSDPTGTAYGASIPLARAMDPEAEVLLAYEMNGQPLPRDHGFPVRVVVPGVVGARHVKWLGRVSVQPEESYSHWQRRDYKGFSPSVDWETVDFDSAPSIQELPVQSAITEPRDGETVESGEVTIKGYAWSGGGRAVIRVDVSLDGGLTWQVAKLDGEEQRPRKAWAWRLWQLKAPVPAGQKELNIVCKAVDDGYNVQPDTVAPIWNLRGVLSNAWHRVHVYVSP
UniProt Q9NZD8, sequence (Q9NZD8 whole entry, looked up): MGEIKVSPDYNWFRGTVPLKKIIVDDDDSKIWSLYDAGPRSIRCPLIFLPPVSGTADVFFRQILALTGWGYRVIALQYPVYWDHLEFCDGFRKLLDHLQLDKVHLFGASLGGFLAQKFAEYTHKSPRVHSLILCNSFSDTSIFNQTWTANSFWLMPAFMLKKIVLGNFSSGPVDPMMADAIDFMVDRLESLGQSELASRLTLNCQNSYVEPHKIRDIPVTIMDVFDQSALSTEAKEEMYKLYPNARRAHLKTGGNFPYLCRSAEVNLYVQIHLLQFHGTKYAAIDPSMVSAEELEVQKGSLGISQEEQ
UniProt Q15005, sequence (Q15005 whole entry, looked up): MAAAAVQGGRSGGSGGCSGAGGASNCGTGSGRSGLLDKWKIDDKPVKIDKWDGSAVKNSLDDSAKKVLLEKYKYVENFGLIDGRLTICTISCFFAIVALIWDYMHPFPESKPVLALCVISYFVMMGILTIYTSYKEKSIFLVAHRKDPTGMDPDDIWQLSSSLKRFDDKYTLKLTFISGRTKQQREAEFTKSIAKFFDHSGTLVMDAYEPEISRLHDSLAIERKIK
UniProt O76094, sequence (O76094 whole entry, looked up): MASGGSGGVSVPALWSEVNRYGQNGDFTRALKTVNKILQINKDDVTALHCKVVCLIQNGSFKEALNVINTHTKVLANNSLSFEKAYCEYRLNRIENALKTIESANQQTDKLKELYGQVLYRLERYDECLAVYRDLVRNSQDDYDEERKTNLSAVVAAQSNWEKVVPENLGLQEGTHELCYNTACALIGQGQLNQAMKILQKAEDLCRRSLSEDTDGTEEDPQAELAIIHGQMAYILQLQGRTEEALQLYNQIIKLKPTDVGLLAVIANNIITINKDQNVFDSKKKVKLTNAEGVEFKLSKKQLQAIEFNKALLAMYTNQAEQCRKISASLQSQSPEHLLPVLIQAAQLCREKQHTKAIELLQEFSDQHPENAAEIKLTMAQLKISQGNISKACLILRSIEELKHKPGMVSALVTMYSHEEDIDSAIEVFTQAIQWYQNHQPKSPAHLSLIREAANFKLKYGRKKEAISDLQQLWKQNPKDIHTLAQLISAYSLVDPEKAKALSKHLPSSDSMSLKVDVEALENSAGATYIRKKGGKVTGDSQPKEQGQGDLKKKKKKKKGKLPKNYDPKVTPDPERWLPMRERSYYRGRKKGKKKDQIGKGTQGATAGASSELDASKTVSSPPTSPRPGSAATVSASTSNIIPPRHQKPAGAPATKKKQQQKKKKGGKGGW
UniProt Q9H4L7, sequence (Q9H4L7 whole entry, looked up): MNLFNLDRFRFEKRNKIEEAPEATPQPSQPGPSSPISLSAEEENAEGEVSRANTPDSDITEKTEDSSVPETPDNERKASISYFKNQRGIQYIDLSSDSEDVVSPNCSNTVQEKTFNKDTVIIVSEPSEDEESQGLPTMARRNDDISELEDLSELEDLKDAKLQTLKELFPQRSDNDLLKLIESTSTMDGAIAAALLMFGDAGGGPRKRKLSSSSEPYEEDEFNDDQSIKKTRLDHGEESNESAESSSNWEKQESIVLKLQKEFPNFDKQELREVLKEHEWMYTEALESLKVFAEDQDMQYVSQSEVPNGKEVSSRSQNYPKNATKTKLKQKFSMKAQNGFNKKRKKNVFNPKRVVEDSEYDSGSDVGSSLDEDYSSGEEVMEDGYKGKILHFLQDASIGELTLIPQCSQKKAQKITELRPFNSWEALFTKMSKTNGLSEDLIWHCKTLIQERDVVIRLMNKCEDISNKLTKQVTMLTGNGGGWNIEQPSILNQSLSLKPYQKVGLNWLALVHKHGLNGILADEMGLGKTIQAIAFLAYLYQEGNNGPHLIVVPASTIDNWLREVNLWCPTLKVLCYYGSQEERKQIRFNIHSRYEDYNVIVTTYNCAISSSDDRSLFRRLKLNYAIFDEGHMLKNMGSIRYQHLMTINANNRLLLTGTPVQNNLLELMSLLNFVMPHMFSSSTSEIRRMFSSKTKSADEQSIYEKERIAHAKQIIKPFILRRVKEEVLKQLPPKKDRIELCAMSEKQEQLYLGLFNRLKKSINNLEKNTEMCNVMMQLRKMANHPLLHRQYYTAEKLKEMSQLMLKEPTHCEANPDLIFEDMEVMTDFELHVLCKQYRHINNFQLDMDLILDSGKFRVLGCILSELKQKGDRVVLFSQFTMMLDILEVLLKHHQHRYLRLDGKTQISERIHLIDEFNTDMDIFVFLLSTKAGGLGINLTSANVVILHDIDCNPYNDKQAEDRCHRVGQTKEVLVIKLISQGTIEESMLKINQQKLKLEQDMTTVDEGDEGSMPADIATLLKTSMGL
UniProt Q9NZ01, sequence (Q9NZ01 whole entry, looked up): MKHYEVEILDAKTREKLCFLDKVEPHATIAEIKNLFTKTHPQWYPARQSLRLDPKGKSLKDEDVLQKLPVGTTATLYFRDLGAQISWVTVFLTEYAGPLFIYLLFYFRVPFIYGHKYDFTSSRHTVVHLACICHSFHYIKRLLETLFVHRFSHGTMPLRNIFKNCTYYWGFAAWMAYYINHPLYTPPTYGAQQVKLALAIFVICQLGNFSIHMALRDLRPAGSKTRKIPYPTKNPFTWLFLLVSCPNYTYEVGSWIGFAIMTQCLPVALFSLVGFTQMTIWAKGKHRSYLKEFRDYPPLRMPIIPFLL

| Target | log2 fold change (IRAK-1-4 Inhibitor I) | log2 fold change (ibrutinib) | log2 fold change [1] | log2 fold change (ralimetinib) | log2 fold change [2] | log2 fold change [3] | log2 fold change [4] | log2 fold change (pinometostat) | log2 fold change [5] | log2 fold change [6] | log2 fold change [7] | log2 fold change [8] | log2 fold change [9] | log2 fold change [10] | log2 fold change (Nexturastat A) | log2 fold change (vemurafenib) | log2 fold change [11] | log2 fold change [12] | log2 fold change (givinostat) | log2 fold change (barasertib) |
| --- | --- | --- | --- | --- | --- | --- | --- | --- | --- | --- | --- | --- | --- | --- | --- | --- | --- | --- | --- | --- |
| SRP72 (UniProt O76094) | -0.119 | -0.03 | -0.025 | 0.104 | -0.121 | -0.275 | 0.062 | 0.205 | -0.026 | -0.547 (active) | 0.024 | -0.01 | 0.034 | -0.009 | 0.171 | 0.037 | 0.09 | 0.046 | 0.143 | 0.078 |
| SMARCAD1 isoform 2 (UniProt Q9H4L7) | -0.031 | -0.016 | 0.014 | -0.009 | -0.201 | -0.2 | 0.029 | -0.003 | -0.007 | 0.144 | 0.028 | -0.072 | -0.026 | 0.064 | -0.028 | 0.192 | 0.101 | 0.035 | 0.127 | 0.089 |
| SLC38A2 (UniProt Q96QD8) | 0.018 | 0.022 | -0.057 | -0.097 | -0.12 | -0.28 (active) | 0.102 | -0.053 | 0.019 | 0.01 | 0.118 | 0.026 | 0.067 | 0.062 | -0.133 | 0.032 | 0.096 | -0.107 | -0.014 | -0.039 |
| SUOX (UniProt P51687) | 0.123 | -0.007 | 0.003 | 0.012 | -0.022 | 0.042 | 0.013 | 0.016 | 0.039 | 0.02 | -0.012 | -0.002 | -0.007 | -0.334 (active) | -0.021 | -0.046 | -0.051 | 0.023 | -0.033 | 0.007 |
| SPG21 (UniProt Q9NZD8) | -0.042 | -0.167 | -0.046 | 0.014 | 0.043 | -0.007 | 0.021 | 0.019 | -0.062 | 0.072 | -0.108 | -0.157 | -0.003 | 0.057 | 0.016 | 0.044 | -0.044 | 0.057 | -0.014 | 0.026 |
| SPCS2 (UniProt Q15005) | -0.014 | -0.037 | -0.039 | -0.047 | -0.016 | -0.01 | -0.058 | -0.062 | -0.033 | 0.002 | 0.011 | 0.004 | 0 | 0.3 | -0.052 | 0.075 | 0.058 | -0.011 | -0.009 | 0.025 |
| TECR (UniProt Q9NZ01) | 0.04 | -0.059 | 0 | -0.061 | -0.107 | -0.458 (active) | 0.009 | 0.024 | 0.012 | 0.036 | -0.017 | -0.034 | 0.031 | 0.069 | -0.043 | 0.021 | 0.113 | -0.084 | 0.011 | 0.007 |
| SNX1 (UniProt Q13596) | 0.022 | 0.022 | -0.227 | 0.033 | -0.288 | -0.246 | 0.034 | 0.014 | 0.015 | 0.036 | -0.014 | -0.001 | -0.001 | 0.042 | -0.025 | 0.002 | 0.083 | -0.014 | 0.054 | 0.037 |
